D2 ag-1: agonists of human D2 dopamine receptor (beta-arrestin); 360,000 tested, 0.084% active; DiscoveRx PathHunter D2 beta-arrestin, luminescence, 90 min; 100% = 57 uM dopamine signal; activation, % (test concentration not listed); AID 624465; in the data active = activation above about 40%; inconclusive = between about 15% and that limit
Target sequence (P14416 whole entry, looked up): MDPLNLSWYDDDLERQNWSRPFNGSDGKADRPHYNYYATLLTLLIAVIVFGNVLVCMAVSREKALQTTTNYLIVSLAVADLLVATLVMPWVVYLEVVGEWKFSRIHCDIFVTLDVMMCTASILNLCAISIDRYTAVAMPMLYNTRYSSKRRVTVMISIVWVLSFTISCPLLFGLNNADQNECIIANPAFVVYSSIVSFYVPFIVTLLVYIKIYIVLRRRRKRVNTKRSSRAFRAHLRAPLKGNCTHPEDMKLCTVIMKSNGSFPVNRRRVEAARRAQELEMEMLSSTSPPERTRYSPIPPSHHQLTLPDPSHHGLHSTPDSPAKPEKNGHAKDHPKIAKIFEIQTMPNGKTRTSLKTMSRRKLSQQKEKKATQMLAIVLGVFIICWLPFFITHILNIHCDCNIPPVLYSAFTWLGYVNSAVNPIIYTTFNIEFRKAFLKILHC
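Agonist mode: compounds alone added to overnight-plated D2 PathHunter cells for 90 min at 37 C, with 57 uM final dopamine (EC100) defining full response. Beta-arrestin recruitment detected by chemiluminescent reagent, read after 1 h at ambient temperature.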
D2 ag-2: D2 dopamine receptor (human) agonism. HEK293 T-REx D2 cells, calcium flux agonist mode. activation, % at 2 µM. 340,000 tested, 0.53% active;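 active = activation over 3 SD above normal in the single-dose calcium agonist read, cut at about 30% in these data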; note: 0% is about no effect
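Tetracycline-induced HEK293 Trex cells with D2 receptor force-coupled to calcium signaling, plated overnight at 30 C and loaded with no-wash calcium dye. Calcium flux read kinetically for 180 s after compound addition; responses flag agonists.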
D2 PAM-1: D2 dopamine receptor (human) potentiation; P14416; HEK293 T-REx D2, calcium flux, EC20 dopamine potentiation; potentiation, % at 10 µM; 340,000 tested, 0.34% active;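 active = potentiation over 3 SD above the plate norm, cut at about 30% in these data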; note: 0% is about no effect
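Primary screen. Calcium kinetics in induced HEK293 T-REx D2 cells: compound pre-addition 180 s, EC20 dopamine, 180 s more.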
D2 PAM-2: human D2 receptor positive allosteric modulation; potentiation, % (concentration not given with the values); 360,000 tested, 0.23% active; DiscoveRx D2 beta-arrestin cells, luminescence, 90 min; 100% = 57 uM dopamine signal; AID 624464; P14416; in the data active = potentiation above about 50%; inconclusive = mostly about 30% to 49%
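D2 cells co-treated with compound plus 50 nM dopamine (EC20) for 90 min at 37 deg C to detect potentiation. Beta-arrestin recruitment was read as enzyme-fragment luminescence after 1 h at ambient temperature. Full response was set by 57 uM dopamine.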
D2 antagonist: D2 dopamine receptor (human) antagonism; P14416; HEK293 TREx D2 cells, calcium flux, dopamine EC80; inhibition, % at 10 µM; 340,000 tested, 2% active; AID 485344; in the data active = inhibition above about 30%; inactive = below that, where a call was filed; note: 0% is about no effect
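Overnight-induced (tetracycline, 30 C) HEK293 T-REx cells carrying force-coupled D2 receive a no-wash calcium dye, then compound, then EC80 dopamine at 180 s; signals are read kinetically throughout.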
Starred values were filed as active, the others as inactive; ? = inconclusive; . = no result given; ! = not active in a repeat. Only some compounds are listed: those with a hit (about 2.4% of all), similar ones and a draw of the others.

SMILES | D2 ag-1 | D2 ag-2 | D2 PAM-1 | D2 PAM-2 | D2 antagonist
Cc1noc(/C=C/N(C)C)c1S(=O)(=O)N1CCC(C(=O)NC(C)(C)C)CC1 | 0 | -1 | -4 | 0 | 31*
Cc1ccc(NC(=O)CSc2nccn2C2CCCC2)cc1 | . | -1 | -9 | . | .
COCc1nnc(NC(=O)c2ccc(OC)cc2OC)s1 | -5 | -1 | 38* | -6 | 39*
Cc1ccnc(NC(NC(=O)C(C)C)(C(F)(F)F)C(F)(F)F)c1 | -2 | 0 | 4 | -9 | 32*
O=C(c1ccco1)N1CCN(Cc2cn[nH]c2-c2ccc(F)cc2F)CC1 | 4 | 28 | -5 | 4 | -20
Cc1cccc2c1-c1sc(C(=O)NCCCN3CCN(c4cccc(Cl)c4)CC3)cc1CO2 | . | -1 | -9 | . | .
COc1ccc(CCNC(=O)CCn2c(=O)[nH]c3cc(OC)c(OC)cc3c2=O)cc1OC | -1 | 0 | -4 | 17 | 13
O=C(O)c1cccc2c1C(=O)c1cc([N+](=O)[O-])cc([N+](=O)[O-])c1-2 | 74* | . | . | 8 | .
CC1CCN(CCCNC(=O)c2n[nH]c(=O)c3ccccc23)CC1 | -1 | 0 | -13 | -37 | 41*
O=C(NC1CCCC1)C(c1ccncc1)N(Cc1cccs1)C(=O)c1csnn1 (configuration not stated) | -2 | -1 | 3 | -12 | 36*
O=C(CCCCCn1c(=O)c2sccc2n(CC(=O)Nc2ccccc2F)c1=O)NCc1ccc2c(c1)OCO2 | . | 0 | -5 | . | .
CCc1ccccc1NC(=O)C1CCCN(c2nnc(-n3c(C)ccc3C)s2)C1 (configuration not stated) | . | 0 | 8 | . | .
COc1ccc(CNC(=O)c2cc(C3CC3)nc3c2cnn3C(C)C)cc1OC | 0 | 0 | -10 | -3 | 1
Cc1ccc(C)c(OCCCN2CCc3ccccc3C2)c1 | 4 | 0 | -19 | -27 | 70*
COc1ccc(CN2CCN(Cc3c[nH]c4ccccc34)CC2)cc1OC | -3 | . | . | -28 | .
Cn1c(N2CCN(c3ccccn3)CC2)nc2c1c(=O)n(Cc1ccccc1Cl)c(=O)n2C | -2 | . | . | -16 | .
CCS(=O)(=O)N1CC(=O)N(c2cccc(Cl)c2)C(C)(C(=O)NC2CCCCCC2)C1 (configuration not stated) | . | -1 | 10 | . | .
CN1Cc2cccc3c2C(Cc2ccccc2S3)C1 (configuration not stated) | -2 | 1 | -25 | -34 | 48*
Cc1ccc(C(=O)CCC(=O)CCC(=O)O)cc1 | -1 | . | . | -2 | .
Cc1cc(NC(=O)Nc2ccc(F)cc2)no1 | -4 | 0 | 40* | 1 | -3
CCCN1C(=O)c2[nH]nc(-c3ccccc3O)c2C1c1cccc(OCc2ccccc2)c1 (configuration not stated) | . | -1 | 0 | . | .
CSc1cccc(NC(=O)/C=C/c2ccccc2)c1 | -2 | 1 | -25 | -23 | 39*
CCN(CC)S(=O)(=O)c1ccc(N2CCc3ccccc3C2)nc1 | -9 | -2 | 34* | -16 | -5
CSc1ccc2c(c1)C(N1CCN(C)CC1)Cc1ccc(F)cc1S2 (configuration not stated) | 0 | . | . | -12 | .
O=C(COc1ccccc1Cl)Nc1cnn(Cc2ccccc2)c1 | 1 | -1 | -3 | -13 | -14
SMILES | D2 ag-1 | D2 ag-2 | D2 PAM-1 | D2 PAM-2 | D2 antagonist
Cc1cn2c(=O)cc(COc3ccc(NC(=O)c4ccc(C(C)(C)C)cc4)cc3)nc2s1 | . | -1 | 8 | . | .
O=C(COC(=O)c1ccc(F)cc1F)NCCNC(=O)COC(=O)c1ccc(F)cc1F | -2 | 0 | 0 | -9 | 0
Cc1cccc(-c2noc(-c3cccnc3NCc3ccco3)n2)c1 | . | 1 | 2 | . | .
CCOc1ccc(-n2cc(-c3ccccc3)c3c(N4CCC(C)CC4)ncnc32)cc1 | . | 1 | 18 | . | .
CS(=O)(=O)N(Cc1ccc(Cl)cc1)c1ccc(C(=O)NCC2CCCO2)cc1 (configuration not stated) | 1 | 2 | 3 | 0 | 9
CC(C)C(=O)NC(=S)Nc1ccc(S(=O)(=O)Nc2nccs2)cc1 | 1 | 1 | -5 | -4 | 39*
c1ccc(-c2ccccc2OCCOCCN2CCCCC2)cc1 | -6 | 0 | -25 | -26 | 87*
N#CC1=C(N)C(C#N)(C#N)[C@H](c2ccoc2)[C@H]2CN(Cc3ccccc3)CC=C12 | 1 | 31* | 3 | -17 | 1
CCCCc1nc(NCCO)c(C#N)c2c1CCCC2 | -5 | 2 | -4 | -12 | 48*
CCSc1nnc2ccc(-c3ccc(C)cc3)nn12 | -2 | 0 | 4 | -14 | -10
C/C(=N\NC(=S)Nc1cccc(C)c1)c1ccccc1 | -8 | -1 | 12 | -40 | -6
COc1ccc(C(CNC(=O)c2cc(F)c(F)c(F)c2F)N2CCOCC2)cc1 (configuration not stated) | -3 | -1 | -5 | -11 | 40*
COc1cc(NC(=O)c2cc(-c3cccc(Cl)c3)on2)c(OC)cc1Cl | . | 0 | 1 | . | .
O=C(NCc1cccnc1)c1ccc(COc2ccccc2Cl)cc1 | 1 | -1 | -5 | -13 | 4
Cc1ccc(C(=O)Nc2oc(-c3ccccc3)cc2C#N)cc1 | -4 | 1 | -31 | -16 | 31*
CC(C)CN(c1ccccc1)S(=O)(=O)c1nnc(NC(=O)c2ccco2)s1 | -2 | 0 | 5 | -30 | 68*
Clc1c(Cl)c(Cl)c2n[nH]nc2c1Cl | -5 | 5 | 1 | -5 | 38*
CCOC(=O)c1nnc2c(-c3ccc(Cl)cc3)c(C)nn2c1N | . | 1 | 16 | . | .
CN(C)CCN(C(=O)c1ccc(S(=O)(=O)N2CCc3ccccc32)cc1)c1nc2ccc(F)cc2s1 | -6 | -1 | -18 | -22 | 69*
O=C(c1cc2ccccc2o1)N1CCN(C/C=C/c2ccccc2)CC1 | -3 | -2 | -33 | -36 | 77*
COc1ccc(CNC(=O)c2nn(-c3ccccc3C)nc2CO)cc1 | . | -1 | -14 | . | .
COc1ccc(Cc2nnc(NC(=O)c3cccs3)s2)cc1OC | 1 | 1 | 40* | -3 | -4
Cc1cc(=O)[nH]c(N2CCCNCC2)n1 | -3 | 0 | 9 | 5 | 0
CC1CCCN(CCC(=O)c2ccc(Br)cc2)C1 (configuration not stated) | 0 | -1 | -11 | -50 | 29
CCCc1cc(=O)[nH]c(SC(C)C(=O)N2c3ccccc3CC2C)n1 (configuration not stated) | 6 | 0 | -29 | 11 | 44*
Cc1ccc(CCNC(=O)c2ccc(CSCc3ccccc3C)o2)cc1 | . | -1 | -7 | . | .

Screens deposited in PubChem BioAssay by National Center for Advancing Translational Sciences (NCATS).
